# Active and inactive are the calls of the source. No stated cut-off is given here; in the data, active means inhibition score above about 11; inactive means the rest.
# Assay: S. cerevisiae short- and long-term growth effects – BY4741, OD595, 24 h, dose response (AID 489042)
# Conditions: flow cytometer event count, 7 d (AID 449753), active compounds read high
row,Compound,inhibition score
1,C[C@]12CCC3C(CC[C@H]4C[C@H](O)CC[C@]34C)C1C[C@@H](CCCCl)[C@@H]2O (stereo not given in full),0 (inactive)
2,C#C[C@]1(O)[C@H](O)CC2C3CC[C@H]4C[C@@H](O)CC[C@]4(C)C3CC[C@@]21C (stereo not given in full),0 (inactive)
3,C[C@]12CCC3C(CC[C@H]4C[C@@H](O)CC[C@]34C)C1CC[C@@H]2OC(=O)[C@H](N)CCCCN (stereo not given in full),0 (inactive)
4,C=C1C(O)[C@@H]2O[C@]3(CC[C@H](/C=C/C(C)[C@@H]4CC(C)=CC5(O[C@H](C[C@@](C)(O)C(=O)O)CCC5O)O4)O3)CC[C@H]2O[C@@H]1C(O)CC(C)[C@H]1OC2(CCCCO2)CCC1C (stereo not given in full),11 (active)
5,C[C@]12CCC3C(CC[C@H]4C[C@H](O)CC[C@]34C)C1CCC2=O (stereo not given in full),0 (inactive)
6,OCC[n+]1c2ccccc2nc2ccc(N3CCOCC3)cc21,0 (inactive)
7,C[n+]1c2ccccc2nc2ccc(NCCO)cc21,0 (inactive)
8,Oc1cccc2nc3ccccc3nc12,0 (inactive)
9,O=c1[nH]c(O)c(C=Nc2ccc(F)c(Cl)c2)c(=O)[nH]1,0 (inactive)
10,Cn1c(O)c(C(=Nc2ccc(F)cc2)c2ccccc2Cl)c(=O)n(C)c1=O,0 (inactive)
11,CNc1ccc2nc3ccccc3[n+](C)c2c1,0 (inactive)
12,Cn1c(=O)[nH]c2nncnc2c1=O,0 (inactive)
13,Nc1cc2nc3ccccc3nc2cc1N,0 (inactive)
14,C[C@]12CCC3C(CC[C@H]4C[C@@H](O)CC[C@]34C)[C@H]1CC[C@H]2O (stereo not given in full),0 (inactive)
15,CC(=O)O[C@H]1CCC2C3CC[C@H]4[C@@H](O)[C@H](O)CC[C@]4(C)C3CC[C@@]21C (stereo not given in full),0 (inactive)

# Source: PubChem BioAssay AID489042 (NMMLSC, 2010)
